# Reference: PubChem BioAssay (NCATS)
# Values without a mark were called inactive. No rule for the calls is given here.
# System: HIV-1 nucleocapsid protein NCp7 (binding to TG oligonucleotide)
# Assay: HIV Nucleocapsid (AID 346);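 also: potency is for inhibitors that block NC binding and lower polarization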
# Conditions: HIV-1 NC / fluorescein-TGTGTGTG probe, fluorescence polarization
# In short: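 Fluorescence polarization readout: labelled TG4xF oligo (10 nM) with 100 nM nucleocapsid protein, high-salt (250mM NaCl) Hepes pH 7.5 buffer containing zinc and fresh reducing agents. Compounds added by pin tool; incubation 1 hr, room temperature.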
# Potency is read from the fitted curve at half-maximal effect.
row,SMILES,Potency [µM]
1,COCCNc1cc(-c2ccccc2C)ncn1,> 20
2,CN(C)c1ccc(-c2cc(NCc3ccccc3)ncn2)cc1,> 20
3,O=c1c(-c2ccc(F)cc2)nc2cnc(Oc3ccccc3)nc2n1C1CC1,> 20
4,CS(=O)(=O)Nc1cccc(-c2cncnc2NCc2cccnc2)c1,> 20
5,CN(C)Cc1ccccc1-c1ccc2ncnc(N(C)C)c2c1,> 20
6,N#Cc1cccc(-c2ccc3ncnc(NCCN4CCOCC4)c3c2)c1,> 20
7,COC(=O)N1CCC2(CCN(Cc3ccccc3OC)CC2)CC1,> 20
8,COc1ccc(NC(=O)N2CC[C@@]3(CCCN(C(=O)c4c(C)noc4C)C3)C2)cc1,> 20
9,COc1ccccc1CN1CC[C@@]2(CCCN(C(=O)c3cc(C(F)(F)F)cc(C(F)(F)F)c3)C2)C1,> 20
10,COc1cccc(Cn2c(=O)c(-c3cn(C)c4ccccc34)nc3cnc(OC)nc32)c1,> 20
11,COc1cccc(-c2cncnc2NCc2cccnc2)c1,> 20
12,Cn1c(=O)c(CCc2ccccc2)nc2cnc(Nc3ccccc3)nc21,> 20
13,Cc1noc(C)c1-c1cncnc1N1CCN(C)CC1,> 20
14,O=c1cnc2cnc(Oc3ccccc3)nc2n1CCc1ccccc1,> 20
15,CS(=O)(=O)Nc1cccc(-c2nccc(Nc3ccc(F)cc3)n2)c1,> 20
16,O=c1c(-c2ccccc2)nc2cnc(N3CCNCC3)nc2n1-c1ccccc1,> 20
17,CC(=O)N1CCC2(CC1)CCN(c1ccncc1)CC2,> 20
18,Cn1cccc1C(=O)N1CCC2(CC1)CN(c1ccncc1)C2,> 20
19,CC(=O)N1CCC2(CCCN(C(=O)Nc3cccc(C#N)c3)C2)CC1,> 20
20,Cn1cccc1C(=O)N1CCC2(CCCN(c3ccncc3)C2)CC1,> 20

row,SMILES,Potency [µM]
1,COc1ccc(C(=O)N2CCC3(CCCN(c4ncccn4)C3)CC2)cc1,> 20
2,COCC(=O)N1CCC[C@@]2(CCN(c3ccccc3)C2)C1,> 20
3,CC(C)NC(=O)N1CC[C@@]2(CCCN(C(=O)c3cc(C(F)(F)F)cc(C(F)(F)F)c3)C2)C1,> 20
4,O=c1c(-c2ccccc2)nc2cncnc2n1Cc1ccc(F)cc1,> 20
5,COc1ccc2[nH]cc(CCNc3cc(-c4c(C)noc4C)ncn3)c2c1,> 20
6,CC(=O)NCCNc1nc(-c2ccccc2Cl)nc2ccccc12,> 20
7,COc1ccccc1-c1nccc(NCc2cnc(C)cn2)n1,> 20
8,CCNc1ncc2nc(-c3cc(F)cc(F)c3)c(=O)n(-c3ccccc3)c2n1,> 4
9,CN1CCN(c2ncc3nc(-c4cccc(C#N)c4)c(=O)n(C)c3n2)CC1,> 20
10,COCCNc1ncnc2ccc(-c3cccnc3)cc12,> 20
11,Cn1c(=O)c(-c2ccc(F)cc2)nc2cnc(Oc3ccccc3)nc21,> 20
12,CN(C)c1ncnc2ccc(-c3ccc4c(c3)OCO4)cc12,> 20
13,O=C(c1cccc(F)c1)N1CCC2(CC1)CN(c1ccccc1)C2,> 20
14,c1cncc(-c2nccc(NCc3cccs3)n2)c1,> 20
15,CS(=O)(=O)N1CCC[C@@]2(CCN(Cc3ccccc3)C2)C1,> 20
16,O=S(=O)(c1ccccc1)N1CCC2(CC1)CN(c1ncccn1)C2,> 20
17,Cc1cnc(CNc2cc(-c3ccc(C(=O)N(C)C)cc3)ncn2)cn1,> 20
18,O=C(c1cccc(F)c1)N1CCC2(CCN(Cc3cc(C(F)(F)F)cc(C(F)(F)F)c3)CC2)CC1,> 20
19,COc1ccccc1CN1CCC2(CC1)CCN(C(=O)c1ccco1)CC2,> 20
20,CC(=O)N1CCC2(CC1)CN(Cc1ccccc1)C2,> 20
